This passage reports Potency results from PubChem BioAssay AID2778 (National Center for Advancing Translational Sciences (NCATS), 2010).

For this assay, the target named is Menin (Homo sapiens) (UniProt O00255). Description: Confirmation of Inhibitors Targeting the Menin-MLL Interaction in MLL Related Leukemias: Confirmation in an HTRF (commercial TR-FRET) Assay using His-tagged menin and biotin-labeled MLL peptide. Particulars: His-menin / biotin-MLL peptide binding; series mostly up to 126 µM. Put shortly: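 HTRF: His6-menin (200 nM) and biotin-MLL-w.t. peptide (80 nM) preincubated 15 min, then compounds 1 hr at ambient, before Eu-cryptate anti-His (3.5 nM) and streptavidin-XL665 (10 nM) for 1 h; 50 mM Tris-HCl pH 7.5, 50 mM NaCl, 1 mM DTT, BSA.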
On the technique in general: TR-FRET usually uses a lanthanide donor and a delayed reading to cut background.

Inconclusive results are not listed. Entries that show only a call come without a potency. The source made the active and inactive calls. Calls come from the whole dose curve; as a rule, active = well fitted inhibition curve with a large enough effect; inconclusive = small, poorly fitted or top-dose-only effect, or effect the other way; inactive = flat fitted curve, though single readings scatter.
Potency is the fitted concentration of half-maximal effect.

Menin (Homo sapiens), sequence (O00255 whole entry, looked up): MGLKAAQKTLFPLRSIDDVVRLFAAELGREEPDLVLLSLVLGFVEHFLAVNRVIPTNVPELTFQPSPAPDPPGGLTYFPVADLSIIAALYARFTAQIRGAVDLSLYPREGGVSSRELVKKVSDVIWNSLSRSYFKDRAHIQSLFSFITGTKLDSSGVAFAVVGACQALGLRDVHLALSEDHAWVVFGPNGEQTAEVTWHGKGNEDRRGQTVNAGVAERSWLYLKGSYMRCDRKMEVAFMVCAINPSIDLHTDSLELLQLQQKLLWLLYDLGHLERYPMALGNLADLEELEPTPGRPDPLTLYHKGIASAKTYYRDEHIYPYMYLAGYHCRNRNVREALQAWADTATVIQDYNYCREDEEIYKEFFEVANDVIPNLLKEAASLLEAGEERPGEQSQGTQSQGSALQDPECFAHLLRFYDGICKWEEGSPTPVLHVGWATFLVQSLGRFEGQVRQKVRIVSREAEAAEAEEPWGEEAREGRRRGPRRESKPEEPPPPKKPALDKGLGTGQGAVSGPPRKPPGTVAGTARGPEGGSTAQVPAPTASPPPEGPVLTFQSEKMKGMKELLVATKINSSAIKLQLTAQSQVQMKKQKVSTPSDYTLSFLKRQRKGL

With `CCN1C(=O)c2ccccc2S(=O)(=O)c2ccc(C(=O)NCCCN(CC(C)C)CC(C)C)cc21`, the Potency result is “inactive”.
For the molecule `CCOC(=O)N1CCN(CC(=O)N2c3ccccc3Sc3ccccc32)CC1`, the Potency entry was “inactive”.
With `O=C1NC(=S)N/C1=C/c1ccc2ccccc2c1`, the Potency result is “inactive”.
With `CC(c1cc2ccccc2s1)N(O)C(N)=O` (stereo unspecified), the Potency result was “inactive”.
On to `COC(=O)[C@H](C)NC(=O)c1cc2c(cn1)[nH]c1ccccc12`, for which the Potency was 50.1 µM (active).
Consider `COc1cc(NC(=O)c2cccnc2)c(OC)cc1NC(=O)c1ccc(Br)cc1`, for which the Potency result was “inactive”.
As to `COC(=O)c1ccccc1NC1=C/C(=N\S(=O)(=O)c2ccc(C(=O)O)cc2)c2ccccc2C1=O`, the Potency result is “inactive”.
With `COc1ccc(CCNCc2cc(C)n(-c3ccc(OC)cc3)c2C)cc1`, the Potency entry is “inactive”.
For the molecule `CCOc1ccccc1N(CC(=O)Nc1ccccc1C(=O)N1CCCC1)S(C)(=O)=O`, the Potency entry was “inactive”.
As to `CCn1cnc2c1c(=O)n(CC(=O)O)c(=O)n2Cc1ccccc1`, the Potency result is “inactive”.
Consider `COc1ccc(N(C(=O)c2ccncc2)S(=O)(=O)c2ccc(Cl)cc2)cc1`, for which the Potency entry was “inactive”.
As for `O=C1C(Cl)=C(NC(=O)c2ccccc2)C(=O)C(Cl)=C1NC(=O)c1ccccc1`, the Potency result was “inactive”.
The entry for `COc1ccc(CNC(=O)C(c2ccc(O)cc2)N(Cc2ccco2)C(=O)c2snc(C(N)=O)c2N)cc1` (stereo unspecified) is “inactive”.
For the molecule `CCCC(=O)Nc1cccc(NC(=O)c2ccc([N+](=O)[O-])cc2Cl)c1`, the Potency entry is “inactive”.
As to `COc1ccc(OC)c(C2C3=C(N=c4s/c(=C\c5cccc(O)c5)c(=O)n42)c2ccccc2CC3)c1` (stereo unspecified), the Potency result is “inactive”.
On to `O=C(O)CSc1cc(NS(=O)(=O)c2ccc(Br)cc2)c2ccccc2c1O`, for which the Potency is 89.1 µM (active).
